From PubChem BioAssay (NCI)
About 83,000 compounds went through this panel and 20% of them were active in at least one assay; those are over-represented in the sample as a whole.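 Step 1: grow cells in 96-well plates. Step 2: add test compound at a single concentration. Step 3: incubate 48 h. Step 4: record percent growth.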 Active and inactive are the calls of the source. Rule for the calls: active = growth percent below 10; inactive = the rest.

Assays:
Assay in all cases: NCI-60 one-dose screen, 48 h (100 = growth as untreated, 0 = no growth, -100 = all killed)
Conditions in all cases: 10 µM unless noted
[1] = test system: DU-145 prostate
[2] = test system: K-562 leukemia
[3] = test system: MALME-3M melanoma
[4] = test system: MDA-MB-231 breast
[5] = test system: RXF 393 renal
[6] = test system: SF-268 CNS
[7] = test system: SF-295 CNS
[8] = test system: SF-539 CNS
[9] = test system: UACC-257 melanoma
[10] = test system: M14 melanoma
[11] = test system: HCT-15 colon
[12] = test system: SNB-19 CNS
[13] = test system: PC-3 prostate
[14] = test system: SK-MEL-5 melanoma
[15] = test system: UACC-62 melanoma
[16] = test system: LOX IMVI melanoma
[17] = test system: SK-MEL-28 melanoma
[18] = test system: U251 CNS
[19] = test system: SNB-75 CNS

Measured: growth

CN1CCN(CCCCCC(=O)Nc2nc(-c3cccc(NS(=O)(=O)c4cccc5c(N(C)C)cccc45)c3)cs2)CC1
inactive: [1] 84.8% | [3] 17.5% | [4] 68.8% | [5] 50.9% | [6] 90.9% | [7] 35.6% | [8] 58.2% | [9] 42.7% | [11] 23.1% | [12] 83.7% | [13] 67.4% | [14] 71% | [15] 83.2%
active: [2] 7.02% | [10] -28.7% | [16] -84.8% | [17] -61.1%

CC1=C(C)C(=O)C(Nc2cccc(C(=O)OC(C)(C)C)c2)=CC1=O
inactive: [1] 69.9% | [2] 77.2% | [3] 64.9% | [4] 66.2% | [5] 73.4% | [6] 80.5% | [7] 94.3% | [8] 89.9% | [9] 62.5% | [10] 88.3% | [11] 60.4% | [12] 78.2% | [18] 64.3% | [14] 31.3% | [15] 65.6% | [16] 47.3% | [17] 96.5%

COc1ccc2c(c1)c(-c1nc(N)nnc1-c1c[nH]c3ccccc13)cn2C
inactive: [1] 59.6% | [2] 16.3% | [3] 37.2% | [4] 46.2% | [5] 39.5% | [6] 45.6% | [7] 23.7% | [8] 25.2% | [9] 67.4% | [10] 29.8% | [11] 22.9% | [12] 31.5% | [18] 24.6% | [13] 43.4% | [14] 26% | [15] 26.1% | [16] 33.1% | [17] 54.5%
active: [19] -11.9%

CCNC(=O)Oc1ccc(/C(=C(/C)c2ccc(Cl)cc2)c2ccc(OCCN3CCCCCC3)cc2)cc1
inactive: [1] 58.5% | [4] 21.3% | [6] 53.9% | [19] 75.6% | [12] 34.2% | [13] 13.4% | [14] 33.1%
active: [2] 5.06% | [3] -58.4% | [5] -10.3% | [7] -40.1% | [8] -44% | [9] -19.9% | [10] -76.5% | [11] -31.6% | [15] 2.74% | [16] -87.8% | [17] -76%

COC(=O)c1cccc(NC2=CC(=O)C(C)=C(C)C2=O)c1
inactive: [1] 108% | [2] 69.3% | [3] 97.9% | [4] 76.4% | [5] 94.2% | [6] 97.3% | [7] 115% | [8] 97.2% | [9] 86.9% | [10] 108% | [11] 93.8% | [19] 93.4% | [12] 96.2% | [18] 94.7% | [13] 79.7% | [14] 96.3% | [15] 96.2% | [16] 61% | [17] 111%

CNc1sc(S(=O)(=O)NC)nc1S(=O)(=O)c1ccc(C)cc1
inactive: [1] 107% | [2] 97.5% | [3] 110% | [4] 101% | [5] 108% | [6] 103% | [7] 93.6% | [8] 98.6% | [9] 100% | [10] 101% | [11] 94.2% | [19] 88.3% | [12] 96% | [18] 95.8% | [13] 96.7% | [14] 98.4% | [15] 91.3% | [16] 96.1% | [17] 102%

C#CCN(C)CCCOc1ccc(NCc2ccc(/C=C/C(=O)NO)cc2)cc1Cl
inactive: [1] 13.7% | [2] 15.3% | [4] 16.1% | [6] 12.9% | [9] 21% | [13] 19%
active: [3] 4.84% | [5] -56.2% | [7] -65.5% | [8] -7.77% | [10] 0.456% | [11] 8.05% | [19] 9.93% | [12] 8.74% | [18] -13.3% | [14] -87.2% | [15] -53.7% | [16] -69.5% | [17] -14.4%

O=C(CSc1nnc(-c2cccs2)n1-c1ccccc1)Nc1ccccc1
inactive: [1] 83.3% | [2] 49.6% | [3] 35.2% | [4] 76.4% | [5] 59.8% | [6] 60% | [7] 90.1% | [8] 60.7% | [9] 85.4% | [10] 88.2% | [11] 80.3% | [12] 54.1% | [18] 84.3% | [13] 83% | [14] 80.1% | [15] 67.7% | [16] 71.9% | [17] 76.9%
